The source of these data is publication doi:10.1101/2024.03.05.583629.

This assay deals with pT7_6His-AlfaTag-HOXD13 (human, UniProt P35453 263-343). Nature of the assay: PADIT-seq. Particulars: dsDNA, one strand shown.
pT7_6His-AlfaTag-HOXD13, sequence (P35453 263-343): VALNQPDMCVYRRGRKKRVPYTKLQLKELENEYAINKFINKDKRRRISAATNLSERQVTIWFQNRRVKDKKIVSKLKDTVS
The sequence “CTCGAGGATATCAAGATCTGGCCTCGGCTTGTTAAAAGGAACCTCTAGCTAGCCGACTCACTATAGGGATAATCGCCCTGAGCAAAGACC” registered a binding signal of 3.01 ± 0.0792 log2FC. To “CTCGAGGATATCAAGATCTGGCCTCGGCGTTTTAAGAGGAACCTCTAGCTAGCCGACTCACTATAGGGATAATCGCCCTGAGCAAAGACC” belongs 2.61 ± 0.088 log2FC; to “CTCGAGGATATCAAGATCTGGCCTCGGCCTTTTAGTAGGAACCTCTAGCTAGCCGACTCACTATAGGGATAATCGCCCTGAGCAAAGACC”, 1.19 ± 0.0808 log2FC; to “CTCGAGGATATCAAGATCTGGCCTCGGCCGCACCCGCGGAACCTCTAGCTAGCCGACTCACTATAGGGATAATCGCCCTGAGCAAAGACC”, -1.02 ± 0.126 log2FC. To “CTCGAGGATATCAAGATCTGGCCTCGGCCAACTAAAAGGAACCTCTAGCTAGCCGACTCACTATAGGGATAATCGCCCTGAGCAAAGACC” belongs 0.0444 ± 0.126 log2FC; to “CTCGAGGATATCAAGATCTGGCCTCGGCGTTTTATCAGGAACCTCTAGCTAGCCGACTCACTATAGGGATAATCGCCCTGAGCAAAGACC”, 2.41 ± 0.0928 log2FC. Under “CTCGAGGATATCAAGATCTGGCCTCGGCTGTGTAAAAGGAACCTCTAGCTAGCCGACTCACTATAGGGATAATCGCCCTGAGCAAAGACC” stands 1.46 ± 0.0852 log2FC; under “CTCGAGGATATCAAGATCTGGCCTCGGCATTTTAACCGGAACCTCTAGCTAGCCGACTCACTATAGGGATAATCGCCCTGAGCAAAGACC”, 1.17 ± 0.0785 log2FC. “CTCGAGGATATCAAGATCTGGCCTCGGCCGGCTAAAAGGAACCTCTAGCTAGCCGACTCACTATAGGGATAATCGCCCTGAGCAAAGACC” had a binding signal of -0.621 ± 0.107 log2FC. Under “CTCGAGGATATCAAGATCTGGCCTCGGCCTTTTAGCCGGAACCTCTAGCTAGCCGACTCACTATAGGGATAATCGCCCTGAGCAAAGACC” stands -0.235 ± 0.0913 log2FC; under “CTCGAGGATATCAAGATCTGGCCTCGGCGTTTTACGCGGAACCTCTAGCTAGCCGACTCACTATAGGGATAATCGCCCTGAGCAAAGACC”, 2.22 ± 0.0821 log2FC.

Regarding “CTCGAGGATATCAAGATCTGGCCTCGGCTGTTTAAAAGGAACCTCTAGCTAGCCGACTCACTATAGGGATAATCGCCCTGAGCAAAGACC”, the binding signal amounted to 1.97 ± 0.0666 log2FC.

“CTCGAGGATATCAAGATCTGGCCTCGGCCTTCTAAAAGGAACCTCTAGCTAGCCGACTCACTATAGGGATAATCGCCCTGAGCAAAGACC” registered a binding signal of 0.087 ± 0.127 log2FC. Sequence “CTCGAGGATATCAAGATCTGGCCTCGGCTTTTTATAAGGAACCTCTAGCTAGCCGACTCACTATAGGGATAATCGCCCTGAGCAAAGACC” yielded a binding signal of 3.23 ± 0.0851 log2FC. Under “CTCGAGGATATCAAGATCTGGCCTCGGCCTCATAAAAGGAACCTCTAGCTAGCCGACTCACTATAGGGATAATCGCCCTGAGCAAAGACC” stands 3.06 ± 0.0788 log2FC; under “CTCGAGGATATCAAGATCTGGCCTCGGCATTTTAGCAGGAACCTCTAGCTAGCCGACTCACTATAGGGATAATCGCCCTGAGCAAAGACC”, 0.721 ± 0.101 log2FC; under “CTCGAGGATATCAAGATCTGGCCTCGGCCGCCCATCTGGAACCTCTAGCTAGCCGACTCACTATAGGGATAATCGCCCTGAGCAAAGACC”, -0.946 ± 0.119 log2FC. Regarding “CTCGAGGATATCAAGATCTGGCCTCGGCGTTTTAACTGGAACCTCTAGCTAGCCGACTCACTATAGGGATAATCGCCCTGAGCAAAGACC”, the binding signal amounted to 1.39 ± 0.0832 log2FC. To “CTCGAGGATATCAAGATCTGGCCTCGGCCCTATAAAAGGAACCTCTAGCTAGCCGACTCACTATAGGGATAATCGCCCTGAGCAAAGACC” belongs 2.89 ± 0.0925 log2FC. To “CTCGAGGATATCAAGATCTGGCCTCGGCGTTTTACATGGAACCTCTAGCTAGCCGACTCACTATAGGGATAATCGCCCTGAGCAAAGACC” belongs 2.03 ± 0.0856 log2FC; to “CTCGAGGATATCAAGATCTGGCCTCGGCTGACCACGCGGAACCTCTAGCTAGCCGACTCACTATAGGGATAATCGCCCTGAGCAAAGACC”, -1.02 ± 0.112 log2FC; to “CTCGAGGATATCAAGATCTGGCCTCGGCTTTTTAATAGGAACCTCTAGCTAGCCGACTCACTATAGGGATAATCGCCCTGAGCAAAGACC”, 2.75 ± 0.0795 log2FC.

In the case of “CTCGAGGATATCAAGATCTGGCCTCGGCTTTTTACAAGGAACCTCTAGCTAGCCGACTCACTATAGGGATAATCGCCCTGAGCAAAGACC”, the binding signal amounted to 3.28 ± 0.0787 log2FC. Under “CTCGAGGATATCAAGATCTGGCCTCGGCGTTTTAGGAGGAACCTCTAGCTAGCCGACTCACTATAGGGATAATCGCCCTGAGCAAAGACC” stands 1.64 ± 0.105 log2FC. Under “CTCGAGGATATCAAGATCTGGCCTCGGCGCTCTAAAAGGAACCTCTAGCTAGCCGACTCACTATAGGGATAATCGCCCTGAGCAAAGACC” stands 0.0795 ± 0.0859 log2FC; under “CTCGAGGATATCAAGATCTGGCCTCGGCTTTTTAGGAGGAACCTCTAGCTAGCCGACTCACTATAGGGATAATCGCCCTGAGCAAAGACC”, 1.41 ± 0.0944 log2FC; under “CTCGAGGATATCAAGATCTGGCCTCGGCGTTTTAGAAGGAACCTCTAGCTAGCCGACTCACTATAGGGATAATCGCCCTGAGCAAAGACC”, 0.37 ± 0.103 log2FC. In the case of “CTCGAGGATATCAAGATCTGGCCTCGGCATTTTACCCGGAACCTCTAGCTAGCCGACTCACTATAGGGATAATCGCCCTGAGCAAAGACC”, the binding signal was -0.0737 ± 0.0918 log2FC. Under “CTCGAGGATATCAAGATCTGGCCTCGGCCTTTTAATCGGAACCTCTAGCTAGCCGACTCACTATAGGGATAATCGCCCTGAGCAAAGACC” stands 1.35 ± 0.0812 log2FC. In the case of “CTCGAGGATATCAAGATCTGGCCTCGGCCGTGTAAAAGGAACCTCTAGCTAGCCGACTCACTATAGGGATAATCGCCCTGAGCAAAGACC”, the binding signal is 1.58 ± 0.0857 log2FC. Under “CTCGAGGATATCAAGATCTGGCCTCGGCCGTCTAAAAGGAACCTCTAGCTAGCCGACTCACTATAGGGATAATCGCCCTGAGCAAAGACC” stands -0.577 ± 0.117 log2FC; under “CTCGAGGATATCAAGATCTGGCCTCGGCGTTTTATCTGGAACCTCTAGCTAGCCGACTCACTATAGGGATAATCGCCCTGAGCAAAGACC”, 0.898 ± 0.106 log2FC.

The sequence “CTCGAGGATATCAAGATCTGGCCTCGGCCGCTTAAAAGGAACCTCTAGCTAGCCGACTCACTATAGGGATAATCGCCCTGAGCAAAGACC” gave a binding signal of 0.46 ± 0.0911 log2FC.

The sequence “CTCGAGGATATCAAGATCTGGCCTCGGCGTTTTAAACGGAACCTCTAGCTAGCCGACTCACTATAGGGATAATCGCCCTGAGCAAAGACC” yielded a binding signal of 0.884 ± 0.0954 log2FC.

For the sequence “CTCGAGGATATCAAGATCTGGCCTCGGCTATTTAAAAGGAACCTCTAGCTAGCCGACTCACTATAGGGATAATCGCCCTGAGCAAAGACC”, the binding signal worked out at 2.42 ± 0.0909 log2FC. To “CTCGAGGATATCAAGATCTGGCCTCGGCTCACCACGCGGAACCTCTAGCTAGCCGACTCACTATAGGGATAATCGCCCTGAGCAAAGACC” belongs -1.05 ± 0.123 log2FC; to “CTCGAGGATATCAAGATCTGGCCTCGGCATTTTACTGGGAACCTCTAGCTAGCCGACTCACTATAGGGATAATCGCCCTGAGCAAAGACC”, 2.8 ± 0.0813 log2FC; to “CTCGAGGATATCAAGATCTGGCCTCGGCGTTTTATTTGGAACCTCTAGCTAGCCGACTCACTATAGGGATAATCGCCCTGAGCAAAGACC”, 2.98 ± 0.0869 log2FC.
